Test results taken from PubChem BioAssay AID624330 (Southern Research Specialized Biocontainment Screening …, 2012).
Among all 340,000 compounds or so, about 2,100 (0.62%) were called active.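 How the source made its calls: active means first-screen hits whose inhibition reached a set limit at any dose in the follow-up dose series; inconclusive means inhibition above the set first-screen limit but never retested; inactive means the rest.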 Not all results are given here. Measured potencies and affinities stand elsewhere.

biological target: Rac GTPase-activating protein 1 (Homo sapiens) (UniProt Q9H0H5); assay: blockers of MgcRacGAP-driven Rac1 GTP hydrolysis – biochemical, ADP Hunter fluorescence, primary and confirmatory, confirmation (AID 624330); conditions: MgcRacGAP-stimulated Rac1 GTP hydrolysis, at 30 µM, stronger effect = higher value, GST-tagged Rac1 F28L mutant substrate;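 further: fluorescence reports GDP produced by GAP-driven GTP hydrolysis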
Sequence (Q9H0H5 whole entry, looked up): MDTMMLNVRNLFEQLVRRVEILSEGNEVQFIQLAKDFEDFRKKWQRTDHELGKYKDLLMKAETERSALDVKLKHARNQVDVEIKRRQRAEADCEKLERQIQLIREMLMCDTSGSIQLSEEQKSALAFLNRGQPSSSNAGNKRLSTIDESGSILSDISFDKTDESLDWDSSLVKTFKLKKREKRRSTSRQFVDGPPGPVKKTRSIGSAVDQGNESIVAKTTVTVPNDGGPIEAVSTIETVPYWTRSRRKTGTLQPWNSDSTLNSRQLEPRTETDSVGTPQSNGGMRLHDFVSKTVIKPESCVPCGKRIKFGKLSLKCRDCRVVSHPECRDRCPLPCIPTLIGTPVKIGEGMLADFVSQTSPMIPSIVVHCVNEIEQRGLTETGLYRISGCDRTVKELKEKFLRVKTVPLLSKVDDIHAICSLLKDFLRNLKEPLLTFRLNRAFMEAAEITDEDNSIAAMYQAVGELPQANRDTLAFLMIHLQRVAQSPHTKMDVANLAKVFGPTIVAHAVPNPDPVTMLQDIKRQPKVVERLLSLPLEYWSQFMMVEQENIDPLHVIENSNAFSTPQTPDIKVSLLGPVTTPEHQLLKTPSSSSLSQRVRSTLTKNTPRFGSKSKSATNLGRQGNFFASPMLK

inhibition, inactive:
COc1cc2[nH]c(C(=O)N3CCC(Cc4ccccc4)CC3)cc2c(OC)c1OC 4.96%
Cc1ccc(-n2nc(C)c3c2OC(N)=C(C#N)C3c2ccc(F)cc2)cc1 (stereo unspecified) 6.17%
Cc1c(C(=O)N/N=C/c2cccs2)nc2ccccn12 4.8%
CCN1C(=O)c2ccc(C(=O)Nc3c(C)cc(C)cc3C)cc2C1=O -2.89%
Cc1ccc(C(=O)Nc2ccc(O)cc2C(=O)O)cc1 14.9%
CC(C)(C)N1C(=O)c2ccc(C(=O)Nc3ccc(C(=O)O)cc3)cc2C1=O 1.96%
CC(C)CN1C(=O)c2ccc(C(=O)Nc3ccc(O)cc3C(=O)O)cc2C1=O 15.1%
CC(C)(C)N1C(=O)c2ccc(C(=O)Nc3cc(C(=O)O)cc(C(=O)O)c3)cc2C1=O 13.1%
Cc1cc(N)ccc1NC(=O)c1ccccc1 6.01%
Cc1ccc(N2C(=O)c3ccc(C(=O)N4CCOCC4)cc3C2=O)cc1C -11.3%
O=C(COC(=O)c1ccc(O)cc1O)c1ccc(Cl)cc1 2.91%
CCCOP(=O)(c1ccc(N(C)C)cc1)C(O)c1ccccc1OC (stereo unspecified) 4.57%
Nc1cc2c(cc1Cl)-c1ccc(Cl)cc1C2=O 3.85%
Nc1ccc2c(c1)C(=O)c1ccc(N)cc1-2 22.8%
Nc1ccc2c(c1)C(=O)c1cc(Cl)c(Cl)cc1-2 7.4%
Nc1ccc2c(c1)C(=O)c1ccccc1-2 18.2%
CCOC(=O)C1CCN(CCC(=O)Nc2ccccc2)CC1 12.6%
Cc1cccc(NC(=S)NCc2cccs2)c1 9.05%
COc1cc(C(=O)N[C@@H](Cc2c[nH]c3ccccc23)C(=O)O)cc(OC)c1OC 1.53%
O=C(/C=C/c1ccc(F)cc1)NC(Cc1c[nH]c2ccccc12)C(=O)O (stereo unspecified) -4.83%
Cc1nn(-c2ccccc2)c(NC(=O)c2cccs2)c(-c2ccccc2)c1=O 0.27%
Cc1cccc(NC(=O)N2CCCCCC2)c1 4.32%
CCc1cc2c(SCc3ccc(C(=O)OC)o3)ncnc2s1 7.63%
COc1cccc(/C=C2\SC(=S)N(NC(=O)c3ccncc3)C2=O)c1 15.5%
O=C(NN1C(=O)/C(=C/c2cccs2)SC1=S)c1ccncc1 8.88%
CC(=O)NN1C(=O)/C(=C\c2ccc(C)cc2)SC1=S 9.68%
CCOc1cc(/C=C2\SC(=S)N(Nc3ccccc3)C2=O)ccc1O 11.1%
CC(=O)NN1C(=O)/C(=C\c2ccc(Cl)cc2)SC1=S 7.77%
COc1cc(/C=C2\SC(=S)N(Nc3ccccc3)C2=O)cc(OC)c1OC 11.2%
O=C1/C(=C\c2ccc(O)cc2)SC(=S)N1c1cccnc1 2.66%
O=C1/C(=C\c2ccc(O)cc2)SC(=S)N1Cc1ccccc1 10.6%
N/C(=N\OC(=O)Cc1ccc(-c2ccccc2)cc1)c1cccnc1 5.49%
CCNC(=S)N1C2CCC1CC(NC(=O)NC1CCCCC1)C2 (stereo unspecified) 1.32%
c1ccc(-n2ncc3c(N4CCN(CCOc5cccc6ccccc56)CC4)ncnc32)cc1 -0.49%
CCCCOC(=O)c1cc(Cl)c(O)c(OC)c1 13.4%
CC(NC(=O)c1ccc(F)cc1)c1ccc(F)cc1 (stereo unspecified) 4.7%
O=C(Nc1ccccc1)C(Cc1ccccc1)c1ccccc1 (stereo unspecified) -2.68%
CCOc1ccc(N2CC(C(=O)Nc3cc(OCC)c(N4CCOCC4)cc3OCC)CC2=O)cc1 (stereo unspecified) 2.59%
CCN1CCN(C(=O)C2(NC(=O)Nc3ccccc3Cl)CCCCC2)CC1 2.74%
O=c1ccc(-c2ccccc2)no1 1.17%
Cc1ccc(S(=O)(=O)CCC(=O)OCC(=O)Nc2cc(F)ccc2C)cc1 1.06%
CCOC(=O)CC1C(=O)NCCN1S(=O)(=O)c1cccc(C(F)(F)F)c1 (stereo unspecified) 7.16%
O=C(Nc1ncnc2sc3c(c12)CCCC3)c1ccncc1 -0.48%
O=C(NN1C(=O)/C(=C/c2cccc(O)c2)SC1=S)c1ccccc1O 5.04%
O=C(NN1C(=O)/C(=C/c2ccc(O)cc2)SC1=S)c1cccc(O)c1 30.8%
O=C(CCCN1C(=O)/C(=C\c2ccccc2)SC1=S)Nc1ccc(O)cc1C(=O)O 12.8%
O=C(O)c1ccc(/C=C2\SC(=S)N(NC(=O)c3ccccc3)C2=O)cc1 8.51%
Cc1ccc(/C=C2\SC(=S)N(CCC(=O)NNC(=O)c3ccc(O)cc3)C2=O)cc1 6.6%
COc1cc(/C=C2\SC(=S)N(NC(=O)c3ccccc3OC)C2=O)ccc1O 8.13%
CCOC(=O)CSc1nc2cc(S(=O)(=O)Nc3ccccc3OC)ccc2o1 5.81%
Clc1cccc(CSc2ncnc3c2ncn3C2CCCCO2)c1 (stereo unspecified) 2.71%
NS(=O)(=O)c1ccc(CCNC(=O)CN2CCN(Cc3cccc4ccccc34)CC2)cc1 3.28%
O=C(O)/C=C/c1ccc([N+](=O)[O-])o1 12.4%
O=C1NC(=S)S/C1=C\c1cccc([N+](=O)[O-])c1 11.9%
Cc1cc2[nH]c3ccccc3c2cn1 17%
COC(=O)c1c(NC(=O)C2CCCCC2)sc2c1CCN(C(C)C)C2 8.85%
O=C(c1ccccc1)N1CCN(CC(O)COc2ccc(Br)cc2)CC1 (stereo unspecified) 1.08%
CCOC(=O)N1CCN(CC(O)COc2c(C)cc(C)cc2C)CC1 (stereo unspecified) 3.3%
CC(=O)N1CCN(CC(O)COc2ccc(OCc3ccccc3)cc2)CC1 (stereo unspecified) 3.99%
COc1cccc(OCC(O)CN2CCOCC2)c1 (stereo unspecified) 6.97%
CCN1CCN(CC(O)COc2cccc(OC)c2)CC1 (stereo unspecified) 8.83%
Cc1cccc(C)c1OCC(O)CN1CCN(C(=O)c2ccccc2)CC1 (stereo unspecified) -23.8%
CCN(CC)CCNC(=O)NC(=O)c1ccc(Cl)cc1 -9.05%
O=C(NCc1ccccc1F)C(=O)NCC1OCCCN1S(=O)(=O)c1cccs1 (stereo unspecified) -0.33%
COc1ccc(NC(=O)COc2nsnc2N2CCCCC2)cc1 17.2%
Cc1ccc(N(Cc2ccc(C(=O)NCC3CCCO3)cc2)S(C)(=O)=O)cc1C (stereo unspecified) -2.07%
COc1ccc(O[C@@H]2O[C@H](COC(C)=O)[C@@H](OC(C)=O)[C@H](OC(C)=O)[C@H]2NC(C)=O)cc1 5.33%
CC(=O)NC1C(Oc2ccc(C=O)cc2)OC(COC(C)=O)C(OC(C)=O)C1OC(C)=O (stereo unspecified) 0.46%
O=C(NCc1ccc(F)cc1F)Nc1cnccc1C(F)(F)F 0.3%
CC1(c2nnc(-c3ccccc3)o2)CC(c2c(Cl)cccc2Cl)=NO1 (stereo unspecified) 7.59%
Cc1ccc(/C=N/N2CCN(c3ccccc3)CC2)cc1 14.1%
C(=N\N1CCN(c2ccccn2)CC1)/c1ccccn1 13.7%
Cc1ccc(/C=N/N2CCN(c3ccccn3)CC2)cc1 6.1%
C(=N\N1CCN(c2ccccc2)CC1)/c1ccccc1 9.75%
COc1ccc(CCNC(=O)C2CCN(S(=O)(=O)c3ccc(OC)c(OC)c3)CC2)cc1OC 1.02%
CCCOc1ccc(C2C(C(=O)c3ccc(C)o3)=C(O)C(=O)N2Cc2ccco2)cc1 (stereo unspecified) 9.74%
O=[N+]([O-])c1ccc(NN=C(C2CC2)C2CC2)c([N+](=O)[O-])c1 9.77%
COC(=O)c1sc2nc(-c3ccccc3)nc(N3CCN(C)CC3)c2c1C 6.27%
COc1ccccc1N1C(=O)CC(Sc2ccccc2N)C1=O (stereo unspecified) 2.06%
COc1ccc(Cc2c3cc(OC)c(OC)cc3cc[n+]2C)cc1OC -5.7%
COc1ccc(C(=O)Nc2c(O)ccc3ccccc23)cc1OC 9.73%
COc1cc2ccc(=O)oc2cc1O 16.3%
COc1cc2ccc(C(C)=O)c(O)c2cc1OC 8.81%
O=C(CN(Cc1ccc(Cl)cc1)C(=O)CN1C(=O)COc2ccccc21)NC1CCCC1 8.29%
O=C(Nc1cccc(F)c1)Nc1ccc(Cl)cn1 0.09%
CC(=C/c1ccccc1)/C=N/N1CCN(Cc2ccc(C)cc2)CC1 7.95%
CCOC(=O)[C@H](O)[C@@H](O)c1cccc([C@H](O)[C@@H](O)C(=O)OCC)c1 11.8%
CN(Cc1ccccc1)C(=O)c1cc(-c2ccc(Br)cc2)on1 7.89%
Cc1ccc(CSc2nnc(NC(=O)Cn3cnc4ccccc4c3=O)s2)cc1 -8.67%
CCOC(=O)c1c(-c2ccc(-c3ccccc3)cc2)csc1NC(=O)CCN1CCOCC1 -2.88%
CCOC(=O)c1c(-c2ccccc2)csc1NC(=O)CCN1CCOCC1 18.3%
COC(=O)Cn1c(=NC(=O)C2COc3ccccc3O2)sc2cc(S(N)(=O)=O)ccc21 (stereo unspecified) 3.94%
COC(=O)c1cc(-c2ccc(Cl)cc2)n(-c2ccc(S(N)(=O)=O)cc2)n1 5.18%
O=S(=O)(N/N=C/c1ccc2c(c1)OCCO2)c1ccccc1 9.57%
COC(=O)c1cc(S(=O)(=O)NCc2ccccc2)c[nH]1 11.6%
COc1cc(O)cc2cc3c(c(O)c12)C(=O)CC(C)(O)O3 (stereo unspecified) -0.09%
